Source: PubChem BioAssay (NCI)
The panel holds about 79,000 compounds, 15% with a hit somewhere; the sample as a whole holds those more often. Activity calls are given as the source filed them. Rule as the data show it: active = growth inhibition above about 70%; inactive = the rest.

Assays:
[1] = NCI Yeast Anticancer Drug Screen. Data for the rad50 strain (AID 155);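 also: 0% = growth of vehicle-only cultures of the same strain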; conditions: S. cerevisiae rad50 strain growth inhibition, stronger effect = higher value
How it was run: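 Compounds were tested on a yeast strain with an engineered DNA damage repair alteration; the reported value is growth inhibition normalised to vehicle treatment.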

[2] = NCI Yeast Anticancer Drug Screen. Data for the mec2-1 strain (AID 157); conditions: S. cerevisiae mec2-1 strain, stronger effect = higher value
How it was run: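 Vehicle-treated cultures served as reference for growth inhibition of compound-exposed mec2-1 yeast.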

[3] = NCI Yeast Anticancer Drug Screen. Data for the sgs1 mgt1 strain (AID 161);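 also: 0% = growth of cultures given vehicle only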; conditions: S. cerevisiae sgs1 mgt1 strain, stronger effect = higher value
How it was run: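 Inhibition of yeast growth, normalised to vehicle-treated controls, is reported for a strain bearing genetic alterations in DNA damage repair.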

[4] = NCI Yeast Anticancer Drug Screen. Data for the cln2 rad14 strain (AID 165);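 also: 0% = growth equal to vehicle treated cultures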; conditions: S. cerevisiae cln2 rad14 strain, stronger effect = higher value
How it was run: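 Each compound was tested on cln2 rad14 yeast. Inhibition of growth was calculated against vehicle-exposed controls.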

[5] = NCI Yeast Anticancer Drug Screen. Data for the bub3 strain (AID 167); conditions: S. cerevisiae bub3 mutant strain, stronger effect = higher value
How it was run: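 Growth of a checkpoint-deficient yeast mutant is measured after compound exposure. Values represent inhibition relative to vehicle.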

[6] = NCI Yeast Anticancer Drug Screen. Data for the mlh1 rad18 strain (AID 175); conditions: S. cerevisiae mlh1 rad18 strain growth inhibition, stronger effect = higher value
How it was run: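 Vehicle-treated cultures served as the reference for growth inhibition in a yeast strain carrying DNA damage repair alterations exposed to each compound.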

[7] = at 5.0 µM (retest, dose inferred, filed as 0.5)
[8] = at 50.0 µM (retest, dose inferred, filed as 5.0)

Measured: growth inhibition

COc1cc2c(cc1OC)c1c(OC)c(OC)cc3c1c1c2sc(=S)n1CC3
active: [1]; at 50.0 µM 93% | [2]; at 50.0 µM 96.9% | [3]; at 50.0 µM 96.1% | [4]; at 50.0 µM 93.8% | [5]; at 50.0 µM 95.4% | [6]; at 50.0 µM 99%
inactive: [1]; [7] 4% | [1]; [8] 59% | [2]; [7] 14% | [2]; [8] 46% | [3]; [7] 11% | [3]; [8] 55% | [4]; [7] 5% | [4]; [8] 14% | [5]; [7] 4% | [5]; [8] 33% | [6]; [7] 5% | [6]; [8] 53%

O=c1nc(NC(c2ccccc2)(c2ccccc2)c2ccccc2)ccn1CCNCCn1ccc(NC(c2ccccc2)(c2ccccc2)c2ccccc2)nc1=O
active: [1]; [7] 82% | [1]; [8] 96% | [1]; at 50.0 µM 87.6% | [2]; [8] 97% | [2]; at 50.0 µM 89% | [3]; [8] 98% | [3]; at 50.0 µM 91.5% | [4]; [8] 97% | [4]; at 50.0 µM 89.2% | [5]; [7] 74% | [5]; [8] 98% | [5]; at 50.0 µM 91% | [6]; [7] 90% | [6]; [8] 97% | [6]; at 50.0 µM 90%
inactive: [2]; [7] 52% | [3]; [7] 65% | [4]; [7] 34%

O=C(c1ccccc1)C(C(=O)c1ccccc1)c1ccc2ccccc2n1
inactive: [1]; [7] 0% | [1]; [8] 1% | [1]; at 50.0 µM 19.2% | [2]; [7] 1% | [2]; [8] -4% | [2]; at 50.0 µM 2.75% | [3]; [7] -2% | [3]; [8] -1% | [3]; at 50.0 µM 63.5% | [4]; [7] -2% | [4]; [8] 1% | [4]; at 50.0 µM 9.75% | [5]; [7] 1% | [5]; [8] -4% | [5]; at 50.0 µM 19.1% | [6]; [7] -2% | [6]; [8] -3% | [6]; at 50.0 µM 22.9%

CCN(CC)CCCC(C)Nc1c2ccccc2nc2c(C)cc(Br)cc12 (stereo not given)
inactive: [1]; [7] 2% | [1]; at 50.0 µM 58% | [2]; [7] 8% | [2]; [8] 61% | [2]; at 50.0 µM 39.5% | [3]; [7] 17% | [3]; at 50.0 µM 63.1% | [4]; [7] 19% | [4]; [8] 66% | [5]; [7] 17% | [5]; at 50.0 µM 36.9% | [6]; [7] 8% | [6]; [8] 69% | [6]; at 50.0 µM 50.1%
active: [1]; [8] 72% | [3]; [8] 76% | [4]; at 50.0 µM 91.2% | [5]; [8] 71%

N=C(N)SC1c2ccccc2-c2ccc(N)cc21 (stereo not given)
active: [1]; [8] 95% | [1]; at 50.0 µM 98% | [2]; [8] 75% | [2]; at 50.0 µM 98.4% | [3]; [8] 77% | [3]; at 50.0 µM 98.5% | [4]; [8] 81% | [4]; at 50.0 µM 96.8% | [5]; [8] 86% | [5]; at 50.0 µM 97% | [6]; [8] 95% | [6]; at 50.0 µM 97.8%
inactive: [1]; [7] 17% | [2]; [7] 4% | [3]; [7] -1% | [4]; [7] -4% | [5]; [7] 0% | [6]; [7] 12%
